# Measured values: paper PMC5836133, “The intracellular immune receptor Rx1 regulates the DNA-binding activity of a Golden2-like transcription factor”
# In all, about 16,000 sequences were measured (“e-score”: median about -0.044, highest 2% from about 0.38 on). This excerpt belongs to a sample that is enriched for the highest values.
# Biological target: T1, GST-NbGlk1(82-244) (Nicotiana benthamiana)
# T1 chain: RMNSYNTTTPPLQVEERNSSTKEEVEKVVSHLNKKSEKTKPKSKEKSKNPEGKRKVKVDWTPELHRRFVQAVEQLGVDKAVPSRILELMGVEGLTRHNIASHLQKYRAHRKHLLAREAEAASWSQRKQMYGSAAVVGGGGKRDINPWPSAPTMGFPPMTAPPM
# Experiment: protein-binding microarray; NbGlk1 is a Golden2-like transcription factor of Nicotiana benthamiana; high values mean tight binding
# Details: protein: recombinant; tags: GST (pTH6838); dsDNA, one strand shown
row,Sequence,binding signal
1,AATCTGCT,0.37 ± 0.0413 E-score
2,ATCCTGAG,0.23 ± 0.00887 E-score
3,ATAGATCC,0.21 ± 0.00109 E-score
4,CAATCGTA,0.235 ± 0.0447 E-score
5,AGATCCTC,0.387 ± 0.0145 E-score
6,ATCGGGAA,0.276 ± 0.0291 E-score
7,AACAAGAT,0.228 ± 0.0325 E-score
8,ATCTGTAA,0.331 ± 0.0244 E-score
9,AGGATTTG,0.383 ± 0.0174 E-score
10,ATTCCCCG,0.32 ± 0.0628 E-score
11,AATAAATC,0.253 ± 0.0219 E-score
12,AAATTATA,0.256 ± 0.00661 E-score
13,AAATTTTA,0.24 ± 0.021 E-score
14,AAATCACG,0.381 ± 0.0177 E-score
15,ATCCTGGC,0.244 ± 0.119 E-score
16,AAAATATC,0.406 ± 0.00752 E-score
17,AGATTATA,0.31 ± 0.0066 E-score
18,ATATTCTG,0.342 ± 0.04 E-score
19,AAATCTTC,0.446 ± 0.0208 E-score
20,ATGATCGC,0.232 ± 0.0162 E-score
21,ATCCAAAC,0.241 ± 0.133 E-score
22,AGAATTAC,0.23 ± 0.0195 E-score

row,Sequence,binding signal
1,AATATTAT,0.211 ± 0.0854 E-score
2,AGGAAGAT,0.276 ± 0.00329 E-score
3,AGATCCGC,0.34 ± 0.0528 E-score
4,CAGATACC,0.318 ± 0.0659 E-score
5,AATCTCCG,0.437 ± 0.00941 E-score
6,AATCCTTC,0.265 ± 0.077 E-score
7,ATCTGCGA,0.35 ± 0.033 E-score
8,ATATCGAG,0.296 ± 0.0718 E-score
9,AGGAAAAT,0.226 ± 0.0215 E-score
10,AAGCGGAT,0.227 ± 0.0367 E-score
11,AATCACAG,0.3111 ± 0.000659 E-score
12,AAAGATAT,0.342 ± 0.0309 E-score
13,ATATCTCG,0.435 ± 0.0109 E-score
14,ACTTGGAT,0.263 ± 0.0442 E-score
15,ATCTTGTG,0.318 ± 0.0738 E-score
16,AGATTTGG,0.394 ± 0.0453 E-score
17,AGATTCTC,0.4901 ± 0.00333 E-score
18,AGAGAATA,0.243 ± 0.0561 E-score
19,AGTGCGAT,0.313 ± 0.00866 E-score
20,AGATTTCA,0.467 ± 0.0101 E-score
21,AGGATTCC,0.448 ± 0.00523 E-score
22,AAAAAATC,0.439 ± 0.0166 E-score

row,Sequence,binding signal
1,ACATAATC,0.327 ± 0.0217 E-score
2,ATTCTTCC,0.221 ± 0.0993 E-score
3,ACGAGATC,0.41 ± 0.00651 E-score
4,AATCGTGC,0.299 ± 0.027 E-score
5,AGAATCGG,0.375 ± 0.00432 E-score
6,ACCTAGAT,0.291 ± 0.0209 E-score
7,AATCATCA,0.212 ± 0.0286 E-score
8,AATCTGAC,0.417 ± 0.0317 E-score
9,AAATCTCC,0.439 ± 0.00952 E-score
10,ATTACAAC,0.257 ± 0.0217 E-score
11,CAATCGCG,0.2571 ± 0.00241 E-score
12,AATATTTG,0.2529 ± 0.00132 E-score
13,AGTAAGAA,0.214 ± 0.0216 E-score
14,AAATCCTT,0.392 ± 0.0185 E-score
15,AATCCCGT,0.366 ± 0.0273 E-score
16,AGATTGCG,0.4943 ± 0.000727 E-score
17,ATCTCCAG,0.293 ± 0.0251 E-score
18,AAGCGATC,0.294 ± 0.0444 E-score
19,ATATCGGA,0.369 ± 0.015 E-score
20,ACGATCGC,0.252 ± 0.0832 E-score
21,AGATCTGA,0.332 ± 0.0671 E-score
22,AATCTGGA,0.452 ± 0.00746 E-score

row,Sequence,binding signal
1,ATATCTTC,0.412 ± 0.0234 E-score
2,ATTCTCGC,0.232 ± 0.00302 E-score
3,ATATAACA,0.214 ± 0.0677 E-score
4,AGGAATCG,0.295 ± 0.0158 E-score
5,ATCTGATC,0.329 ± 0.0755 E-score
6,AGATAGAT,0.267 ± 0.0623 E-score
7,CAAATCCC,0.315 ± 0.0145 E-score
8,AAAAATCG,0.389 ± 0.0127 E-score
9,AGAATTCT,0.299 ± 0.0757 E-score
10,AGATCCAG,0.261 ± 0.0749 E-score
11,AAATCCCC,0.368 ± 0.0151 E-score
12,ATCTTAGA,0.243 ± 0.155 E-score
13,AATCCACC,0.382 ± 0.0151 E-score
14,AGATCTCG,0.431 ± 0.0229 E-score
15,ATCCTCAG,0.231 ± 0.0659 E-score
16,ATGGATTG,0.21 ± 0.0605 E-score
17,ATCTGAGG,0.265 ± 0.031 E-score
18,ATAATCAG,0.222 ± 0.0278 E-score
19,ATTTCACC,0.214 ± 0.151 E-score
20,AAATCCAG,0.413 ± 0.0172 E-score
